In PubChem BioAssay (Tox21):
Values joined by “and” are separate entries in the source; they are usually repeats but may differ in a detail not shown here. Identical values can stand only once. Records with an inconclusive call do not appear. A number with no mark means an inactive call. Active and inactive are the calls of the source. Calls follow the shape of the dose curve; as a rule, active = well fitted inhibition curve with a large enough effect in the repeat runs; inconclusive = weak or mixed curves; inactive = no such curve, though single readings can be large or run the other way.

target: Cytochrome P450 2C19 (Homo sapiens) (UniProt P33261); test: Cytochrome P450 Family 2 Subfamily C Member 19 (CYP2C19) small molecule antagonists: luciferase reporter qHTS assay (AID 1671197); conditions: P450-Glo CYP2C19 enzyme, luciferin luminescence, 1 h; series mostly up to 115 µM; activity change, negative = inhibition: at the top concentration; also: nearly all actives have a fitted effect of over 65% in size
Method in brief: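 Quantitative high-throughput screen of the Tox21 library using CYP2C19 with proluciferin substrate. Reaction: NADPH regeneration, 37C, 1 h, after 10 min compound preincubation at room temperature. Readout: luminescence.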
% is scaled to controls: 0 for no effect and ±100 for the full control effect; potency is read from the fitted curve at half-maximal effect.

Sequence of Cytochrome P450 2C19 (Homo sapiens) (P33261 whole entry, looked up): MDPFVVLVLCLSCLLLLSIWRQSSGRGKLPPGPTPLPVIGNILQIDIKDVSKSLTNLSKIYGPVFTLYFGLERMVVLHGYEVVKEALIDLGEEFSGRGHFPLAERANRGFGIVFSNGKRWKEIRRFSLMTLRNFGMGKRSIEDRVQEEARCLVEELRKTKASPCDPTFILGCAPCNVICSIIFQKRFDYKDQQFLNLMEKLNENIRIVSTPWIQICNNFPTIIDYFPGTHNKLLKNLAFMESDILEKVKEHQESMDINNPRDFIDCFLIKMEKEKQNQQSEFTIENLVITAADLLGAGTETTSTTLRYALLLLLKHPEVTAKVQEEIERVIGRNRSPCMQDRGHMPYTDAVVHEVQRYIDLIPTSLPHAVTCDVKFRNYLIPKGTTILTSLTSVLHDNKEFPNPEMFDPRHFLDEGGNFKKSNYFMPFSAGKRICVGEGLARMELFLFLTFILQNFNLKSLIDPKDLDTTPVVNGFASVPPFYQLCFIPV

Q: How did the “activity change, negative = inhibition” value turn out when `CCCC[N+]1(C)CCCC1` (tested in a mixture with another compound) was run?
A: Its value is -5.23%.

Q: With `Cc1ccccc1OP(=O)(Oc1ccccc1C)Oc1ccccc1C` as the compound, how does the Potency read?
A: The Potency was 1.6 µM (active).

Q: `CC(C)(C)c1ccc(OP(=O)(Oc2ccccc2)Oc2ccccc2)cc1` was tested. Which Potency did it give?
A: Its Potency is 5.06 µM (active).

Q: How did the Potency turn out when `C[C@]12Cc3cn[nH]c3C[C@@H]1CC[C@@H]1[C@@H]2CC[C@@]2(C)[C@H]1CC[C@]2(C)O` was run?
A: The Potency was 0.776 µM (active).

Q: How did the Potency turn out when `CCOP(=S)(NC(C)C)Oc1ccccc1C(=O)OC(C)C` (stereo unspecified) was run?
A: The Potency was 0.2 µM (active).

Q: `Cc1cc(C2CC2)nc(Nc2ccccc2)n1` was tested. Which Potency did it give?
A: Its Potency is 39.9 µM (active).

Q: `CC1=C2C[C@H]3[C@@H](CC=C4C[C@@H](O)CC[C@@]43C)[C@@H]2CC[C@]12O[C@@H]1C[C@H](C)CN[C@H]1[C@H]2C` was tested. Which “activity change, negative = inhibition” value did it give?
A: The value was 26.2% [at 52.9 µM].

Q: How did the Potency turn out when `Cc1ccc2cc3c(ccc4ccccc43)c3c2c1CC3` was run?
A: The Potency was 40 µM (active).

Q: For `O=S1OCC2C(CO1)C1(Cl)C(Cl)=C(Cl)C2(Cl)C1(Cl)Cl` (stereo unspecified), which Potency is on record?
A: Its Potency is 3.18 µM (active) and 3.56 µM (active).

Q: With `CN1C2CCC(C)(C)C1CC(OC(=O)C(O)(c1cccs1)c1cccs1)C2` (stereo unspecified) as the compound, how does the “activity change, negative = inhibition” value read?
A: Its value is 3.45% [at 52.9 µM].

Q: How did the Potency turn out when `COP(=O)(OC)Oc1ccc([N+](=O)[O-])cc1` was run?
A: The Potency was 20 µM (active).

Q: `CCCCCCCc1ccc(O)cc1` was tested. Which Potency did it give?
A: Its Potency is 20 µM (active).

Q: For `CCN(CC)CCc1c[nH]c2ccccc12`, which “activity change, negative = inhibition” value is on record?
A: Its value is 9.07%.

Q: `C#CCC1=C(C)C(OC(=O)C2C(C=C(C)C)C2(C)C)CC1=O` (stereo unspecified) was tested. Which Potency did it give?
A: Its Potency is 4.99 µM (active).

Q: `CN1CCc2cc(Cl)c(O)cc2[C@H]2c3ccccc3CC[C@@H]21` was tested. Which “activity change, negative = inhibition” value did it give?
A: Its value is -12.8% [at 52.9 µM].

Q: `CSC1=N[C@@](C)(c2ccccc2)C(=O)N1Nc1ccccc1` was tested. Which Potency did it give?
A: Its Potency is 1.12 µM (active).
